NCF1 inh = p47phox (human) inhibition. P14598. p47phox/p22phox peptide binding, fluorescence polarization, 2 h. inhibition, % at 24.7 µM. hit rate 0.53% among 220,000;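 active = inhibition above about 30%, limit read from the data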
Target sequence (P14598 whole entry, looked up): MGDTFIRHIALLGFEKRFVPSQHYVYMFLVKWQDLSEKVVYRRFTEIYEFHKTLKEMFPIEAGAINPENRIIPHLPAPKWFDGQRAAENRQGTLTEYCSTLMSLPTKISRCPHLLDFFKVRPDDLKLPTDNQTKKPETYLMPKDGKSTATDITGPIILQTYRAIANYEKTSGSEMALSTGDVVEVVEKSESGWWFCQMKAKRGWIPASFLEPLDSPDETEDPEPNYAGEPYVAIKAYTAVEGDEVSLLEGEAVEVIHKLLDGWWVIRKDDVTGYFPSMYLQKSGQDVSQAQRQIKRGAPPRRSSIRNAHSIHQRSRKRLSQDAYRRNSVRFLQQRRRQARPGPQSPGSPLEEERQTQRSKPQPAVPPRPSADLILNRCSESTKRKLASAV
Efa HMGR inh = inhibitors of class II HMG-CoA reductase from Enterococcus faecalis. purified E. faecalis HMGR, NADPH absorbance 340 nm kinetic. inhibition, % at 10 µM. hit rate 0.41% among 190,000. AID 1066;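 active = inhibition above a set limit, the median over all tested compounds plus 3 SD, cut at about 9.5% in these data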;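 also: enzyme runs in reverse so mevalonate oxidation gives rising NADPH absorbance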
dFosB act = mouse delta FosB homodimer activation; P13346; purified delta FosB, TAMRA-CDK5 oligo fluorescence polarization; percent of positive-control signal above neutral wells; activation, % at 25 µM; hit rate 0.99% among 340,000;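 active = mean activation above about 17%, with every replicate also reaching it, limit read from the data, passing the limit was not always enough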
14-3-3 Bad inh = disrupts binding of bovine 14-3-3 zeta to phospho-Bad peptide; P63103; TR-FRET 14-3-3zeta/Dy647-pBad peptide displacement, 1 h; inhibition, % at 21.7 µM; hit rate 0.71% among 220,000;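 active = inhibition above about 70%, limit read from the data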
Target sequence (P63103 whole entry, looked up): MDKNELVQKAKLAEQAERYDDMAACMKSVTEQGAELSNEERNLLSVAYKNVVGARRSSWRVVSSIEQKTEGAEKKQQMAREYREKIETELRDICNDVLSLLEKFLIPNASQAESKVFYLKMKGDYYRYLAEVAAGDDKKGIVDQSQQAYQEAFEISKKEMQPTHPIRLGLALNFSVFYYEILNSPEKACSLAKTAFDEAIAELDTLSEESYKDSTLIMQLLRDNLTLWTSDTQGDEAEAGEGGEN
Each line names hits and unclear results; the compound was inactive in the other large screens; ! = a repeat was not active; [ ] = remark or other dose. Compounds with a hit are over-represented: about 1.9% of the library has one in this group of screens.

O=C(NCCN1CCCCC1)c1ccc(Oc2cc(Cl)cc(Cl)c2)o1	NCF1 inh 30 (no result: Efa HMGR inh)
Cn1c(=O)c(Oc2ccc(Cl)cc2)c(O)c2ccccc21	none
O=C(O)CNc1ncccc1[N+](=O)[O-]	NCF1 inh 50
COc1cc(/C=N/NC(=O)c2cc(C)oc2C)ccc1O	NCF1 inh 37
Cc1ccc(NC(=O)COC(=O)CN2C(=O)NC3(CCCC3)C2=O)cc1S(=O)(=O)N(C)C	none
C#Cc1ccc(CN2CCN(CCc3ccccc3)C(CCO)C2)cc1 (stereo not drawn)	none (no result: NCF1 inh, Efa HMGR inh, 14-3-3 Bad inh)
CCCCOc1ccc(C(=O)Nc2ccc3c(c2)C(=O)NC3=O)cc1	none (no result: NCF1 inh, Efa HMGR inh, 14-3-3 Bad inh)
COc1cc(/C=C2\C(=O)ON=C2c2ccccc2)cc(Br)c1O	none (no result: NCF1 inh, Efa HMGR inh, 14-3-3 Bad inh)
C=CCOc1ccccc1CN1CCSCC1	14-3-3 Bad inh 80
CCOC(=O)N1CCN(C(=O)CSc2ccc(-c3cccc(OC)c3)nn2)CC1	none
CCOc1ccc(C(=O)Nc2ccc3c(c2)C(=O)NC3=O)cc1	dFosB act 59 (no result: NCF1 inh, Efa HMGR inh, 14-3-3 Bad inh)
CCCC(=O)Nc1ccc(C(=O)COC(=O)C2CC2C)cc1 (stereo not drawn)	none (no result: NCF1 inh, Efa HMGR inh, 14-3-3 Bad inh)
CN(C)c1ccc(/C=c2\sc3nc(-c4ccccc4)nn3c2=O)cc1	NCF1 inh 42 (no result: dFosB act)
Clc1ccc(-c2csc(N/N=C/c3ccco3)n2)cc1	none (no result: Efa HMGR inh)
c1ccc2[nH]c(-c3ccncc3)nc2c1	NCF1 inh 30!
Oc1ccc(/C=N/NC(=S)Nc2cccnc2)cc1O	14-3-3 Bad inh 83.9[fluorescence artefact?]
Cc1ccccc1-n1nc(C(=O)c2cccs2)cc(-c2nc3ccccc3[nH]2)c1=N	none
Cc1nnc(NC(=O)c2cc3ccccc3o2)s1	none (no result: NCF1 inh, Efa HMGR inh, 14-3-3 Bad inh)
CCn1cc(/C=N/NC(=O)COc2cccc3cccnc23)c2ccccc21	NCF1 inh 41, 14-3-3 Bad inh 80[fluorescence artefact?]
Cc1ccc(-c2nnn(CC(=O)N(CC3CCCO3)C(C(=O)NC3CCCCC3)c3ccc(F)cc3)n2)o1 (stereo not drawn)	dFosB act 25
CCCc1nn2c(=O)c(C(c3ccc(C)cc3)c3c(O)nc4sc(CCC)nn4c3=O)c(O)nc2s1	NCF1 inh 149
CC1=CC(=C2C(=O)c3ccccc3C2=O)C=C(C)O1	NCF1 inh 69
COc1cc(OC)c(-c2c3cc(O)c(=O)cc-3oc3cc(O)c(O)cc23)cc1OC	dFosB act 22
CSc1cccc(NC(=S)N(CCCN2CCCC2)Cc2cccn2Cc2ccc(Cl)cc2)c1	NCF1 inh 32, dFosB act 27
O=C(O)c1cc(-c2ccccc2Cl)n(-c2cccc(Cl)c2)n1	none (no result: NCF1 inh, Efa HMGR inh, 14-3-3 Bad inh)
CN(c1ncc(C(F)(F)F)cc1Cl)n1cc(C(=O)O)c2ccccc2c1=O	none
NCc1cc2c3c(c1)CCCN3CCC2	dFosB act 40 (no result: NCF1 inh, Efa HMGR inh, 14-3-3 Bad inh)
CCOc1ccc(NC(=O)C2CCCN(S(=O)(=O)c3c(C)nn(C)c3C)C2)cc1 (stereo not drawn)	none
CCOC(=O)N1CCC(NC(=O)c2ccc3nc4ccccc4c(=O)n3c2)CC1	NCF1 inh 39.4 (no result: dFosB act)
CCN(c1cccc(C)c1)C1C(=O)c2ccccc2N1C(C)=O (stereo not drawn)	none (no result: NCF1 inh, Efa HMGR inh, 14-3-3 Bad inh)
CCC(=O)NC(=S)Nc1ccc(NC(=O)COc2ccc(Cl)c(C)c2)cc1	none
S=C(NCCc1ccccc1)N1CCN(Cc2ccccc2)CC1	none
CC(C)N1C(=O)CC2(CC[N+](C)(CCOC(=O)C(c3ccccc3)c3ccccc3)CC2)C1=O (stereo not drawn)	14-3-3 Bad inh 77[fluorescence artefact?]
Cc1n[nH]c(=S)n(NC(=O)/C=C/C(=O)Nn2c(=S)[nH]nc(C)c2=O)c1=O	14-3-3 Bad inh 85
Cc1ccc(-c2csc(N3N=C(c4ccccc4)/C(=C\c4ccc(N(C)C)cc4)C3=O)n2)cc1	NCF1 inh 51 (no result: dFosB act)
CCOC(=O)C1CCN(c2nc(-c3ccccc3)nc3c2oc2ccccc23)CC1	14-3-3 Bad inh 81
CS(=O)(=O)N1CCN(Cc2ccc(C(F)(F)F)cc2)CC1	14-3-3 Bad inh 81
N#CC(C#N)=c1ccc2c(c1)NC1(CCCCC1)N=2	NCF1 inh 132.5
CCN=C(Nc1ccc2c(c1)OCO2)SC1CC(=O)N(c2ccccc2F)C1=O (stereo not drawn)	NCF1 inh 42
Cc1ccc(N2C(=O)c3n[nH]c(C)c3C2c2ccco2)cc1 (stereo not drawn)	NCF1 inh 46
CCOc1ccc(NC(=O)c2ccc3c(c2)C(=O)N(Cc2ccncc2)C3=O)cc1	none (no result: NCF1 inh, Efa HMGR inh, 14-3-3 Bad inh)
CCCCCCS(=O)Cc1ccccc1 (stereo not drawn)	none
Cc1cc(Br)ccc1NCc1ccccn1	14-3-3 Bad inh 76
COc1cc(OC)cc(C(=O)NNC(=O)c2ccc3c(c2)OCCO3)c1	none (no result: NCF1 inh, Efa HMGR inh, 14-3-3 Bad inh)
COc1ccc(OC)c(CNc2c(C=O)c(=O)[nH]c3ccccc23)c1	none (no result: NCF1 inh, Efa HMGR inh, 14-3-3 Bad inh)
CN(C)CCNc1ccc2ncn3c4ccc(O)cc4c(=O)c1c23	dFosB act 63.9 (no result: NCF1 inh, Efa HMGR inh, 14-3-3 Bad inh)
CCCNS(=O)(=O)c1ccc(OC)c(Cl)c1Cl	NCF1 inh 30.4
C=CCc1cccc(/C=N/NC(=O)CCCNc2ccc(C)cc2)c1O	NCF1 inh 94
COc1ccc(C(=O)NCc2nnc(SCC(=O)N3CCc4ccccc43)n2Cc2ccccc2)cc1	none
Cc1ccnc(N/C=C(\C#N)c2nc(-c3cccc(Br)c3)cs2)c1	none
CCC1(C)Cc2c(sc3c2c2ncnn2c2nnc(SCC(=O)NCc4ccco4)n32)CO1 (stereo not drawn)	none
COc1ccc(N2CCN(S(=O)(=O)CCNC(=O)Cc3ccc([N+](=O)[O-])cc3)CC2)cc1	none (no result: NCF1 inh, Efa HMGR inh, 14-3-3 Bad inh)
Cc1ccc(-c2nc(NCc3ccco3)c3ccccc3n2)cc1	none
COc1ccc(S(=O)(=O)N2CC=C(C(=O)Nc3ccc(NC(C)=O)cc3)CC2)cc1	Efa HMGR inh 22
CCCCN=C1NC(=O)C(CC(=O)Nc2ccc(Cl)cc2)S1 (stereo not drawn)	none
COc1cc(OC)cc(-c2sc3ccc(OC)cc3c2C#CC2(N)CCCCC2)c1	none (no result: NCF1 inh, Efa HMGR inh, 14-3-3 Bad inh)
COc1ccc(OC)c(NC(=O)CCNC(=O)Cn2ccc3ccccc3c2=O)c1	none (no result: NCF1 inh, Efa HMGR inh, 14-3-3 Bad inh)
CC(=O)Oc1cc(C(C)C)c(OCCN(C)C)cc1C	Efa HMGR inh 9.7
CN(C)/C=N/c1nc2nccc(-c3cccs3)n2n1	none
Nc1ccc2ccc(O)cc2c1	none (no result: NCF1 inh, Efa HMGR inh, 14-3-3 Bad inh)
COc1ccc(C(=O)Nc2ccc(S(=O)(=O)NC(C)=O)cc2)cc1[N+](=O)[O-]	none
Cn1c(CO)cnc1SCc1c(Cl)cccc1Cl	none
Cc1ccc(S(=O)(=O)N(C)CCCC(=O)NC(C)(C)C)cc1	Efa HMGR inh 12
C#CCn1c(-c2cccs2)nc2ccccc21	Efa HMGR inh 14
C#CC1(NC(=O)NCCCC)CCCCC1	NCF1 inh 57
O=C(O)c1ccccc1N/N=C\c1ccnc2ccccc12	14-3-3 Bad inh 78.0

Screening data as filed in PubChem BioAssay.
